Hits are enriched below; roughly 21% of the tested compounds scored in any of these assays.
TDP1 cell noCPT: qHTS for Inhibitors of human tyrosyl-DNA phosphodiesterase 1 (TDP1): qHTS in cells in absence of CPT. DT40 Tdp1-/- hTDP1 cells, no CPT, ATP luminescence, 48 h. Potency, µM (doses to about 46.2 µM), without a hit: at the highest dose activity change, negative = growth inhibition, usual class: inhibitors. 15% of 420,000 active. AID 686978, 2013; further: potency means the concentration at half of the fitted maximal effect; on the % scale 0 is the no-effect control and ±100 the full control effect; nearly all actives have a fitted effect of over 55% in size
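No-CPT arm: Tdp1-/-;hTDP1 DT40 cells (400/well) plus compounds, incubated ≥48 hr at 37 °C. Readout CellTiter-Glo luminescence.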
ClpP mod: qHTS Assay for Activators of ClpP | purified B. subtilis ClpP, FRET peptide cleavage, 20 min | Potency, µM (doses to about 57.5 µM), for the others: top-dose activity change, negative = active | 1.9% of 340,000 active | ATP-dependent Clp protease proteolytic subunit (Bacillus subtilis (strain 168)), P80244; active means well fitted falling curve with a large enough effect; inconclusive means small, poorly fitted or top-dose-only effect; inactive means no such curve, though single readings can be large or run the other way; further: potency means the concentration at half of the fitted maximal effect; the source files actives as falling curves though it sought activators and does not explain the sign; nearly all actives have a fitted effect of over 65% in size
Target sequence (P80244 whole entry, looked up): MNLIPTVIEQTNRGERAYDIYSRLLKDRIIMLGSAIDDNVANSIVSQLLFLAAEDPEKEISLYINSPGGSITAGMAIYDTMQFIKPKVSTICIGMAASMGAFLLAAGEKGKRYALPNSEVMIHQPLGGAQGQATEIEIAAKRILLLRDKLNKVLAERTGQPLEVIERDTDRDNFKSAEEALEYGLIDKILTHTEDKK
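Purified B. subtilis ClpP, 10 microg/mL final in Tris/HCl pH8 with KCl, BSA, glycerol and Tween-20, cleaved an Abz/nitrotyrosine-quenched decapeptide. Fluorescence (ex 320, em 430) was read at 0 and 20 min at room temperature. Delta was normalized to 5.8 microM ADEP and DMSO/no-enzyme controls.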
D3 antag: qHTS of D3 Dopamine Receptor Antagonist: qHTS | D(3) dopamine receptor (Homo sapiens), P35462 | D3R cells, DiscoveRx beta-arrestin luminescence, antagonist mode; active compounds read low | max response, negative = inhibition, % | 2.5% of 360,000 active; in the data active means max response below about -50%; inconclusive means no clear call, values can overlap the other calls; further: on the % scale 0 is the no-effect control and ±100 the full control effect
Target sequence (P35462 whole entry, looked up): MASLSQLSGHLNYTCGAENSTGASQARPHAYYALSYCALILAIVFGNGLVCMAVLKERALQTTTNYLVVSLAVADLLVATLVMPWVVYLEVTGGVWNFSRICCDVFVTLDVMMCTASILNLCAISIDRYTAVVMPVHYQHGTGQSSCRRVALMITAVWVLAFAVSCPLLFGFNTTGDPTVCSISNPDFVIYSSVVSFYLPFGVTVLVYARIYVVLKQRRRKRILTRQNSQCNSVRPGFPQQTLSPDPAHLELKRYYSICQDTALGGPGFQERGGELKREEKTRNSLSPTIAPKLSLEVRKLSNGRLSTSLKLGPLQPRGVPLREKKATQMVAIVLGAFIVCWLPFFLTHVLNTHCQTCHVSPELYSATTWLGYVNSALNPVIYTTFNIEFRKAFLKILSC
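Cells expressing the human receptor were seeded at 1500 cells/well, incubated overnight at 37 degrees C in 5% CO2, then exposed to library compounds with dopamine controls for 90 minutes at 37 degrees C before luminescent detection.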
D3 ag: qHTS of D3 Dopamine Receptor Agonist: qHTS; max activation, %; D3R DiscoveRx beta-arrestin cells, luminescence, 90 min; 0.58% of 410,000 active; AID 652048, 2013; in the data active means max activation above about 30%; further: 0% is about no effect
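Agonist-mode cell screen: cells plated at 1500/well and incubated overnight at 37 °C, then exposed to library compounds for 90 min at 37 °C. Detection reagent was added for 30–60 min at room temperature, and luminescence was read.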
IL1B secr inh: qHTS for Inhibitors of Inflammasome Signaling: IL-1-beta AlphaLISA Primary Screen. THP-1 LPS/ATP IL-1B secretion, AlphaLISA, 16 h; active compounds read low. activity change, % at 57.5 µM. 4.7% of 360,000 active. AID 743279, 2014; in the data active means activity change below about -50%; inconclusive means mostly about -30% to -49%; further: on the % scale 0 is the no-effect control and ±100 the full control effect
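Secreted IL-1B measured by AlphaLISA bead assay after 16 h compound exposure of THP-1 cells; compounds (final up to 57.5 uM) added 1 h before LPS (250 ng/mL) and ATP (1.25 mM) stimulation; lower signal means less secretion.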
DT40 TDP1 CPT: qHTS for Inhibitors of human tyrosyl-DNA phosphodiesterase 1 (TDP1): qHTS in cells in presence of CPT | chicken DT40 Tdp1-/-;hTDP1 cells + 20 nM CPT, ATP luminescence, 48 h | Potency, µM (titrated, usually from 46.2 µM), inactives show at the top dose activity change, negative = growth inhibition, usual class: inhibitors | 12% of 420,000 active; further: potency means the concentration at half of the fitted maximal effect; on the % scale 0 is the no-effect control and ±100 the full control effect; nearly all actives have a fitted effect of over 55% in size
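Chicken DT40 Tdp1-/- cells stably complemented with human TDP1 were seeded at 400 cells/well in medium containing 20 nM camptothecin, exposed to pin-transferred compounds, and grown at 37 °C for at least 48 hr. Viability was read as ATP luminescence.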
The depositor's hits bear a star; [ ] = another dose, or the depositor's remark. Unless noted, the call rests on the fitted dose curve; in most records, active means well fitted inhibition curve with a large enough effect; inconclusive means small, poorly fitted or top-dose-only effect; inactive means flat fitted curve, though single readings scatter.

Screening Cc1cnc(=O)[nH]c1SCc1ccc(C(F)(F)F)cc1 returned TDP1 cell noCPT -7%, ClpP mod 0%, D3 antag -5, D3 ag 31*, IL1B secr inh 0 and DT40 TDP1 CPT -16%.
O=c1oc(-c2ccc(F)cc2)nc2ccsc12 was read as TDP1 cell noCPT -21%, ClpP mod 0%, D3 antag -21, D3 ag -2, IL1B secr inh 52 and DT40 TDP1 CPT -2%.
For CC(C)C(NC(=O)c1c(F)cccc1F)C(=O)N1CCN(c2ccccc2F)CC1 (configuration not stated) the results were TDP1 cell noCPT -21%, D3 antag -1, D3 ag -3, IL1B secr inh 10 and DT40 TDP1 CPT -18%.
CCc1ccc(NC(=O)CSc2cn(CC(=O)N3CCOCC3)c3ccccc23)cc1 was read as TDP1 cell noCPT inconclusive, ClpP mod 4%, D3 ag 8 and DT40 TDP1 CPT -5%.
For CCOC(=O)c1c(-c2ccccc2)csc1NC(=O)c1ccc(S(=O)(=O)N2CC(C)OC(C)C2)cc1 (configuration not stated) the results were TDP1 cell noCPT inconclusive, ClpP mod inconclusive, D3 antag 15, D3 ag 14, IL1B secr inh 17 and DT40 TDP1 CPT -15%.
For Cc1cc(NC2CCCCC2)nc(NCc2ccccc2)n1 the results were TDP1 cell noCPT 4.6µM*, ClpP mod -6%, D3 antag -12, D3 ag -12, IL1B secr inh -74* and DT40 TDP1 CPT 4.6µM*.
`Cc1nnc(NC(=O)COc2ccccc2)s1` gave TDP1 cell noCPT -5%, ClpP mod -5%, D3 antag 17, D3 ag -5, IL1B secr inh -5 and DT40 TDP1 CPT 7%.
Screening N/C(=N\OC(=O)COc1ccc(Cl)cc1Cl)c1ccncc1 returned TDP1 cell noCPT -26%, ClpP mod 0%, D3 antag -5, D3 ag 6, IL1B secr inh -24 and DT40 TDP1 CPT -15%.
Screening Cc1ccc(-c2nc3ccccc3[nH]2)cc1NC(=O)c1sc2cc(Cl)ccc2c1Cl returned TDP1 cell noCPT 16µM*, ClpP mod -23%, D3 antag 2, D3 ag 3, IL1B secr inh 0 and DT40 TDP1 CPT 8.2µM*.
For CC1(C(=O)NCc2cccc(C(F)(F)F)c2)CCN1Cc1ccc(-c2ccccc2)o1 (configuration not stated) the results were TDP1 cell noCPT inconclusive, ClpP mod -10%, D3 antag -5, D3 ag 0, IL1B secr inh -19 and DT40 TDP1 CPT inconclusive.
For CC1CCCCC1NC(=O)COC(=O)c1ccc2c(=O)n3c(nc2c1)CCC3 (configuration not stated) the results were TDP1 cell noCPT 7%, ClpP mod -10%, D3 antag 0, D3 ag -5, IL1B secr inh 1 and DT40 TDP1 CPT -10%.
CC(C)(C)OC(=O)C[C@@H]1C/C=C\C[C@@H](CC(=O)N(CCO)Cc2ccccc2)C(=O)N[C@H](C(C)(C)C)COC1=O was read as TDP1 cell noCPT inconclusive, ClpP mod 2%, D3 antag 16, D3 ag 3, IL1B secr inh 14 and DT40 TDP1 CPT 21µM*.
`CC1CCN(c2oc(-c3ccc(COc4ccc(Cl)cc4)o3)nc2C#N)CC1` gave TDP1 cell noCPT inconclusive, ClpP mod 25µM*, D3 ag -9 and DT40 TDP1 CPT inconclusive.
For O=C(O)CSCC(=O)N1CCN(S(=O)(=O)c2cc(Cl)cc(Cl)c2)CC1 the results were TDP1 cell noCPT -6%, D3 antag 10, D3 ag -1, IL1B secr inh 5 and DT40 TDP1 CPT 8%.
`Cc1ccc(S(=O)(=O)N2CCCC2)cc1[N+](=O)[O-]` gave TDP1 cell noCPT -7%, ClpP mod -1%, D3 antag -24, D3 ag -15, IL1B secr inh 5 and DT40 TDP1 CPT 1%.
`O=C(/C=C/c1ccc([N+](=O)[O-])cc1)c1cccnc1` gave TDP1 cell noCPT inconclusive, ClpP mod -2%, D3 antag 0, D3 ag -23, IL1B secr inh -14 and DT40 TDP1 CPT 15µM*.
O=C(Nc1ccc2c(c1)OCCO2)c1cc(-c2ccccn2)nc2ccc(Br)cc12 was read as TDP1 cell noCPT inconclusive, D3 antag 6, D3 ag -4, IL1B secr inh 18 and DT40 TDP1 CPT inconclusive.
`CCOC(=O)CNC(=O)c1cc2c(=O)n3cccc(C)c3nc2n1C` gave TDP1 cell noCPT -2%, ClpP mod -20%, D3 ag 0 and DT40 TDP1 CPT -3%.
`CCCCN(CC)CCCNC(=O)c1cc2cc3ccc(C)cc3nc2o1` gave TDP1 cell noCPT -29%, D3 antag -10, D3 ag -7 and DT40 TDP1 CPT -26%.
Screening CCCN1CNc2c(c(=O)[nH]c(=S)n2CCc2cccc(C)c2C)C1 returned TDP1 cell noCPT 13µM*, ClpP mod -3% and DT40 TDP1 CPT inconclusive.
`Cn1c(N2CCN(c3ccccn3)CC2)nc2c1c(=O)n(Cc1ccc(Cl)cc1)c(=O)n2C` gave TDP1 cell noCPT inconclusive, ClpP mod -2%, D3 antag 2, D3 ag 14, IL1B secr inh -6 and DT40 TDP1 CPT 16µM*.
`CCOC(=O)c1c(NC(C)=O)sc2c(OCCN(CC)CC)c(Br)ccc12` gave TDP1 cell noCPT inconclusive, ClpP mod 3%, D3 antag -21, D3 ag 5, IL1B secr inh -3 and DT40 TDP1 CPT inconclusive.
Screening CCOC(=O)C1=C(CN2CCN(c3ccccc3)CC2)NC(=O)NC1c1ccc(C)cc1 (configuration not stated) returned TDP1 cell noCPT inconclusive, ClpP mod -4%, D3 ag -10 and DT40 TDP1 CPT 26µM*.
For Fc1ccc(CSc2ccc3nnc(-c4ccccn4)n3n2)cc1 the results were TDP1 cell noCPT inconclusive, D3 antag 17, D3 ag 11, IL1B secr inh -14 and DT40 TDP1 CPT -14%.

Screens from PubChem BioAssay.
